Screening data as filed in PubChem.
CYP2C9 inh – human CYP2C9 inhibition | P11712 | CYP2C9 Supersomes, luciferin-H conversion, luminescence | inhibition, % at 5 µM | 96,000 tested, 20% active | AID 777;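 active means blocking of liver enzyme CYP2C9 beyond about 50% at 5 µM, limit read from the data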
Target sequence (P11712 whole entry, looked up): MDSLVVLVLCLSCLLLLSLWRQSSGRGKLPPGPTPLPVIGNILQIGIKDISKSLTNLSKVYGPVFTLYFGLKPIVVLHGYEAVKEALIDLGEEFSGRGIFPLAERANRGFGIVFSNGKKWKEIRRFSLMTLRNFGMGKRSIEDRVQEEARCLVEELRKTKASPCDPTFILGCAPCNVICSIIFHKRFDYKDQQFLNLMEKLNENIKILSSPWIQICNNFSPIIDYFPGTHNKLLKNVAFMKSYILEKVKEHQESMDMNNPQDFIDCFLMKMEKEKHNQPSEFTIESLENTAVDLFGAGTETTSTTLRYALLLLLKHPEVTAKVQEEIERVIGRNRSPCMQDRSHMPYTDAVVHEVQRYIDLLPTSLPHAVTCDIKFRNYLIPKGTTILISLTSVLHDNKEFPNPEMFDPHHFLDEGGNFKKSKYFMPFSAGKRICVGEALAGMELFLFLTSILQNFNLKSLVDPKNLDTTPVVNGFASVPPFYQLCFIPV
sEH inh – soluble epoxide hydrolase (human) inhibition; P34913; recombinant human sEH enzymatic activity assay; inhibition, % at 2 µM; 91,000 tested, 0.34% active; in the data active means inhibition above about 80%
CYP2C19 inhib – blocks human cytochrome P450 2C19. CYP2C19 Supersomes, luciferin-H EGE luminescence, 30 min. inhibition, % at 5 µM. 96,000 tested, 21% active. P33261. AID 778;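 active means CYP2C19 inhibition above a set limit at 5 µM in the primary screen, cut at about 50% in these data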;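 further: plate controls were negative control wells for no effect and 2.5 mM tranylcypromine positive control for full effect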
sEH act – increases human soluble epoxide hydrolase activity | purified human sEH enzymatic activity, activator screen | P34913 | activation, % at 2 µM | 91,000 tested, 0.04% active; in the data active means activation above about 37%
CYP2C9 activ – increases human cytochrome P450 2C9 activity; P11712; recombinant CYP2C9, luciferin-H conversion, luminescence; active compounds read high; factor 1 = untreated enzyme, 0 = blocked; activation factor at 5 µM; 96,000 tested, 1.4% active;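 active means activation factor of 2 or more for CYP2C9 at a 5 µM dose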;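 further: 0 = sulfaphenazole-blocked wells and 1 = vehicle-only wells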
CYP2C19 activ – cytochrome P450 2C19 (human) activation; P33261; recombinant CYP2C19, luciferin-H EGE luminescence; active compounds read high; 0 = fully inhibited enzyme, 1 = untreated enzyme; activation factor at 5 µM; 96,000 tested, under 10 active; AID 1025;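 active means activation factor of at least 2 at 5 µM in the primary screen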;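 further: 0 = wells with 2.5 mM tranylcypromine and 1 = vehicle-only wells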
* = called active by the depositor; nt = not tested or not shown. Only some compounds are listed: those with a hit (about 27% of all), similar ones and a draw of the others.

SMILES	CYP2C9 inh	sEH inh	CYP2C19 inhib	sEH act	CYP2C9 activ	CYP2C19 activ
O=C(O)CNC(=O)c1ccc(S(=O)(=O)N2CCOCC2)cc1	-2.2	-2.4	1.2	1.4	1	1
CCN(CC)S(=O)(=O)c1ccc2c(c1)nc(SCC(=O)N1CCCCCC1)n2-c1ccc(OC)cc1	81.4*	2.5	14.1	-0.7	0.2	0.9
CC1CCC2(CC1)Nc1ccccc1C(=O)N2c1ccccc1 (stereo not drawn)	47.9	8.8	37.4	-13.8	0.5	0.6
O=C(O)C1CCC(CNCc2cccnc2)CC1 (stereo not drawn)	nt	1.0	nt	1.6	nt	nt
COc1cccc(COc2ccccc2C2Nc3ccc(Br)cc3C(=O)N2NC(=O)c2ccncc2)c1 (stereo not drawn)	84.8*	-1.0	68.9*	1.8	0.2	0.3
O=C(CSc1nc(C2CC2)nc2ccccc12)N1c2ccccc2Sc2ccc(C(F)(F)F)cc21	92.3*	0.5	10.7	1.8	0.1	0.9
N#Cc1nc(COc2ccccc2)oc1NCCCn1ccnc1	95.3*	-7.8	99.8*	9.3	0	0
COc1ccc(C(=O)NCCn2ccc3ccccc32)cc1OC	-12.3	nt	37.9	nt	1.1	0.6
Cc1noc(C)c1COC(=O)Cc1ccc(Cl)cc1	55.4*	13.1	92.5*	-14.8	0.4	0.1
CCOC(=O)C1=C(c2ccccc2)N2CCN=C2S1	nt	-20.1	nt	15.1	nt	nt
O=C(NCC1(c2ccccc2)CCCC1)C1(c2ccccc2)CCCC1	nt	0.0	nt	3.6	nt	nt
O=C(N/C(=C/c1cccs1)C(=O)N1CCCCCC1)c1ccccc1	nt	-15.0	nt	14.7	nt	nt
Cc1nc2c(ccc3nc(NC(=O)c4ccc5c(c4)OCCO5)sc32)s1	62.9*	-8.4	15.2	7.8	0.4	0.8
Cc1ccc(S(=O)(=O)N2CCCN(S(=O)(=O)c3ccc(C)c(C)c3)CC2)cc1C	-18.1	5.3	7.5	-4.5	1.2	0.9
CN1C(=O)C(O)(CC(=O)c2cccc(-n3cccc3)c2)c2ccccc21 (stereo not drawn)	9.3	-3.0	12.5	5.9	0.9	0.9
CO/N=C(/CS(=O)(=O)c1ccc(C)cc1)c1ccc(OC)cc1	16.7	-14.9	99.1*	11.7	0.8	0
CC(C)NC(=O)CSc1nnc2sc3ccccc3n12	-62.5	5.3	12.7	-5.7	1.6	0.9
COc1cc(C2C(C#N)=C(N)OC3=C2C(=O)CCC3)cc(OC)c1OC(=O)N1CCOCC1 (stereo not drawn)	9.3	-4.5	12.4	2.5	0.9	0.9
Cc1cccc(-c2noc(CCC(=O)NCC3CCCO3)n2)c1 (stereo not drawn)	-12.5	0.4	59.9*	-1.7	1.1	0.4
Cc1ccc(N(CC(=O)Nc2c(C)n(C)n(-c3ccccc3)c2=O)S(C)(=O)=O)cc1C	nt	-22.9	nt	22.9	nt	nt
C=CCOc1ccccc1CN1CCSCC1	9.8	nt	71.1*	nt	0.9	0.3
COc1ccc(C2CC(O)(C(C)(C)O)NO2)cc1 (stereo not drawn)	13.0	6.3	5.7	-5.3	0.9	0.9
CCOc1ccc(NC(=O)CCN2CCN(S(=O)(=O)c3ccc(Cl)cc3)CC2)cc1	73.0*	2.0	72.4*	-4.1	0.3	0.3
CCN1C(=O)CC(C(=O)Nc2ccc(F)cc2)SC1=Nc1ccc2c(c1)OCO2 (stereo not drawn)	33.8	9.7	-5.2	-10.2	0.7	1.1
CN(Cc1ccco1)C(=O)Cn1c(=O)oc2cc(S(=O)(=O)NCc3ccccc3)ccc21	1.3	-9.3	98.0*	9.2	1	0
SMILES	CYP2C9 inh	sEH inh	CYP2C19 inhib	sEH act	CYP2C9 activ	CYP2C19 activ
COc1ccccc1C1C(C#N)=C(N)Oc2cc(C)n(Cc3ccccn3)c(=O)c21 (stereo not drawn)	5.2	-13.5	8.5	11.5	0.9	0.9
CCOc1ccc(C2N(c3ccc(F)cc3)C(=O)C3CCCN32)cc1OC (stereo not drawn)	40.3	1.4	65.9*	-2.9	0.6	0.3
COC(=O)Cc1c(C)nc2nc(NCc3cccc([N+](=O)[O-])c3)[nH]n2c1=O	7.6	0.7	4.1	1.3	0.9	1
Cc1[nH]n(-c2ccccc2)c(=O)c1C=Nc1cnc2ccccc2c1	-1.8	3.1	10.6	-1.9	1	0.9
CCn1cc(C(=O)Nc2ccc(OC)c(OC)c2)c2cc(OC)c(OC)cc2c1=O	9.2	-6.9	1.5	3.9	0.9	1
Cn1c(=O)c2c(nc(N3CCCCCC3)n2CCSc2nc3ccccc3o2)n(C)c1=O	43.4	-2.8	31.9	1.9	0.6	0.7
CCn1c(N2CCN(CC(=O)c3c(C)n(C)c4ccccc34)CC2)nc2c1c(=O)[nH]c(=O)n2C	45.7	-1.6	39.1	1.2	0.5	0.6
CC1=CCC2C(=O)N(c3nc4ccccc4n3C)C(=O)C2C1 (stereo not drawn)	-1.6	-17.4	2.4	13.4	1	1
Cc1ccccc1OCCCn1c(=O)sc2ccccc21	54.9*	1.4	32.7	2.1	0.5	0.7
COc1ccc(S(=O)(=O)N2CCCC2C(=O)Nc2ccc(C)cc2)cc1 (stereo not drawn)	54.1*	8.5	76.4*	-12.3	0.5	0.2
Cc1ccc(C(=O)Oc2cccc(NC(=O)c3ccco3)c2)cc1S(=O)(=O)N1CCC(C)CC1	85.2*	-6.7	59.8*	2.2	0.1	0.4
CC(=O)N(CN1C(=O)c2ccccc2C1=O)c1cccc(C)c1	26.3	4.9	96.6*	-5.3	0.7	0
O=C(CSc1nnc(-c2ccco2)o1)NC1CCCCCC1	21.5	16.7	75.3*	-14.3	0.8	0.2
COC(=O)c1[nH]c2ccc(C)cc2c1NC(=O)Nc1ccccc1OC	48.8	12.7	41.8	-11.8	0.5	0.6
CCCOC(=O)c1ccc(NC(=O)c2cn(CC)c3nc(C)ccc3c2=O)cc1	11.2	5.2	-2.7	-4.0	0.9	1
CCOC(=O)C1CCN(C(=O)c2ccco2)CC1	24.4	3.7	63.1*	-4.2	0.8	0.4
CCOc1cc(/C=C2/SC(=Nc3ccccc3)N(Cc3cccnc3)C2=O)ccc1OCC#N	-1.3	-7.4	13.1	8.7	1	0.9
CC1(C)Cc2c(C#N)c(OCC(=O)c3ccc(Cl)cc3)nc(-c3ccoc3)c2CO1	37.9	-7.6	79.4*	9.0	0.6	0.2
COc1ccc(COC(=O)N/N=C(\C)CC(=O)Nc2c(C)cc(C)cc2C)cc1	8.3	-11.5	2.6	12.6	0.9	1
CCCC1C(c2ccco2)NC(c2ccco2)CC1(C)O (stereo not drawn)	0.2	-9.3	-1.5	7.8	1	1
